From PubChem BioAssay
Several values for one entry are separate records, joined by “and”; a condition that tells them apart may be missing. Identical values can stand only once.

Assays:
[1] = tested on: Botulinum neurotoxin type F light chain protease (Clostridium botulinum); assay: Botulinum neurotoxin type F light chain protease inhibition, multiplex microsphere flow cytometry, validation set (AID 588459); conditions: multiplex microsphere protease substrate cleavage assay, at 10 µM, active compounds read high
[2] = biological target: Botulinum neurotoxin type A (Clostridium botulinum) (UniProt P0DPI0); assay: BoNT/A light chain protease inhibitors, biochemical, multiplex microsphere flow cytometry, validation set (AID 588460); conditions: at 10 µM, active compounds read high
[3] = biological target: Lethal factor (Bacillus anthracis) (UniProt P15917); assay: Lethal factor protease inhibitors, Bacillus anthracis, multiplex microsphere cleavage assay, validation set (AID 588461); conditions: flow cytometry, at 10 µM, active compounds read high

Measured: inhibition

Sequence of Botulinum neurotoxin type A (Clostridium botulinum) (P0DPI0 whole entry, looked up): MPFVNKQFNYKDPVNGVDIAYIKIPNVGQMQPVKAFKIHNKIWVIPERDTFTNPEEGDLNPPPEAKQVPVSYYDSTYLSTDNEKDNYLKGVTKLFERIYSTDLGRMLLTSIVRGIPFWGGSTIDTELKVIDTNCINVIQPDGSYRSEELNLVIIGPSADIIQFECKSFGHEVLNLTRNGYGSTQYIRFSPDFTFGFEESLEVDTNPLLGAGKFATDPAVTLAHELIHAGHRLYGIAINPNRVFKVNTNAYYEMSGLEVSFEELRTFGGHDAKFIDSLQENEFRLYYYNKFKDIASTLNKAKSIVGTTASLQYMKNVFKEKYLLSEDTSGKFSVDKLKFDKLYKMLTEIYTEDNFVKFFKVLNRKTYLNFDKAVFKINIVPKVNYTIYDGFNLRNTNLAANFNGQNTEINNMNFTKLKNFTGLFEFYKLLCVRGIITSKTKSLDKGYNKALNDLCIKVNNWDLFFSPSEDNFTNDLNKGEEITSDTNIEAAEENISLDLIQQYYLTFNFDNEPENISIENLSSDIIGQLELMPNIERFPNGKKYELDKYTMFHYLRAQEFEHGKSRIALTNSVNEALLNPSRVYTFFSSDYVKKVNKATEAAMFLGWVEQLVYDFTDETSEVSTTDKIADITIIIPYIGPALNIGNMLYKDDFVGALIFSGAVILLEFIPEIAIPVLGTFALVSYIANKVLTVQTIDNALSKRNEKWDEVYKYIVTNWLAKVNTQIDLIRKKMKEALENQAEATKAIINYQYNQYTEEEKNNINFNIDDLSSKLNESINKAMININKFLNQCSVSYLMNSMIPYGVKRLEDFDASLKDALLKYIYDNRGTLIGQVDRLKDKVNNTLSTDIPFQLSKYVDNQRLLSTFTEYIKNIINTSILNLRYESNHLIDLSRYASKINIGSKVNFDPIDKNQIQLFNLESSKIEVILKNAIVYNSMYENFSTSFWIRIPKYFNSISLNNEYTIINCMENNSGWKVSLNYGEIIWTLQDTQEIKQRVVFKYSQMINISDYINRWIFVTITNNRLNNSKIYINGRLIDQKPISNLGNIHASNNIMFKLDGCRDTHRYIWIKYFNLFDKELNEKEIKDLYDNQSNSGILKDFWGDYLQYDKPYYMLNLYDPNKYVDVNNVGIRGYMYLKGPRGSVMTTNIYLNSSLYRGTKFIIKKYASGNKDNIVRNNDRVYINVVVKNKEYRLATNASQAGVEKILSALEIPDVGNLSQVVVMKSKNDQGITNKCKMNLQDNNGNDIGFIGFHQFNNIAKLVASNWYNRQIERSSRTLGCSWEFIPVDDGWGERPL
Sequence of Lethal factor (Bacillus anthracis) (P15917 whole entry, looked up): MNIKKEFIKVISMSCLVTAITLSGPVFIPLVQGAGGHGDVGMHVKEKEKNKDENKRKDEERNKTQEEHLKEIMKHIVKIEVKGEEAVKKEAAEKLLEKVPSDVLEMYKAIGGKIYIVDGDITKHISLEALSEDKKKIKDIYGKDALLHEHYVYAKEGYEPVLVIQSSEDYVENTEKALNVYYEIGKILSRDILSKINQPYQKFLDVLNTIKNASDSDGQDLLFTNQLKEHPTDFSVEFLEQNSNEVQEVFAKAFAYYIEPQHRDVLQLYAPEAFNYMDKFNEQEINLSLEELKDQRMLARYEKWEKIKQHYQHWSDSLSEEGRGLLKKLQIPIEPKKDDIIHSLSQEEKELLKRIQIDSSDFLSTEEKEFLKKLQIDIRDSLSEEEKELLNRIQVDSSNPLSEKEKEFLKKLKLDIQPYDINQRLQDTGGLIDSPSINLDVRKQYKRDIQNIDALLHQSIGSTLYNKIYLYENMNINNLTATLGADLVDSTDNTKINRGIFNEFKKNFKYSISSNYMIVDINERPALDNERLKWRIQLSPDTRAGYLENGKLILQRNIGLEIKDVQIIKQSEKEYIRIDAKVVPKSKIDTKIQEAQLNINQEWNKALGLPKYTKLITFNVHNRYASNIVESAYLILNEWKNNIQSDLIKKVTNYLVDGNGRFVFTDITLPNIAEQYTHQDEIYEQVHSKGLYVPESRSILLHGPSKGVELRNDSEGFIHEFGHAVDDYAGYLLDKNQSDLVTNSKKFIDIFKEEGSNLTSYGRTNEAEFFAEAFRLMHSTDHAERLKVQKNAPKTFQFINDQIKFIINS

CN1C(C(=O)Nc2ccccn2)=C(O)c2ccccc2S1(=O)=O
inactive: [1] 1.9% | [2] 1.5% | [3] 10%

CCCN1C[C@H](CSC)C[C@@H]2c3cccc4[nH]cc(c34)C[C@H]21
inactive: [1] -8.5% | [2] -1.6% | [3] -33.7%

COc1ccc(CCN=C(N)C(C)c2ccccc2)cc1OC (stereo unspecified)
inactive: [1] -0.2% | [2] 0% | [3] 6.6%

Cn1cc(CN(CCO)Cc2cccs2)c(-c2cccc(Cl)c2)n1
inactive: [1] 1.3% | [2] 1.3% | [3] -1.3%

O=C(CSCc1ccccc1)NCCCN1CCOCC1
inactive: [1] -2.9% | [2] -0.9% | [3] -8.8%

O=C1NC(=O)C(c2ccccc2)(c2ccccc2)N1
inactive: [1] 1.3% and 5.2% | [2] -1% and -1.4% | [3] 0.3% and -2.4%

COc1ccc(CN(CCC(c2ccccc2)c2ccc(OC(C)C)cc2)C(=O)CCl)cc1OC (stereo unspecified)
inactive: [1] -3.8% | [2] 0.3% | [3] -6.4%

COc1ccc(C(=O)Oc2ccc3c(C)cc(=O)oc3c2C(C)=O)cc1
inactive: [1] 0.7% | [2] -0.3% | [3] 3%

COc1ccccc1NC(=O)Cn1c(C)cc(=O)c2cccc(OC)c21
inactive: [1] -1.1% | [2] -0.9% | [3] -0.2%

COc1ccc(/C=C\C(=O)c2c(O)ccc3c(C)cc(=O)oc23)cc1OC
inactive: [1] 1.5% | [2] 0.2% | [3] -2.9%

Cc1oc2cc(O)cc(O)c2c(=O)c1-c1ccc2c(c1)OCCCO2
inactive: [1] 1.4% | [2] -0.4% | [3] -5.8%

Cc1ncc([N+](=O)[O-])n1CC(C)O (stereo unspecified)
inactive: [1] -0.2% | [2] 1.1% | [3] 0.3%

O=C(NCc1ccco1)/C(=C\C=C\c1ccccc1)NC(=O)c1ccccc1Br
inactive: [1] -0.5% | [2] 0% | [3] 1.6%

CN(C)C(=O)C12CCC(C)(c3nc4ccccc4nc31)C2(C)C (stereo unspecified)
inactive: [1] -1.3% | [2] -1.5% | [3] 1.8%

CCN(CC)CCOC(=O)C1(C2CCCCC2)CCCCC1
inactive: [1] 1.9% | [2] 1% | [3] -2.4%

O=C(Cc1c[nH]c2ccccc12)OCCOC(=O)Cc1c[nH]c2ccccc12
inactive: [1] 0.9% | [2] -0.1% | [3] -5.9%

OCC(O)CN1CCN(c2ccccc2)CC1 (stereo unspecified)
inactive: [1] 1.1% | [2] 0.8% | [3] -2.7%
